An excerpt weighted towards active compounds, which were near 9.5% of everything screened.
Pf growth 96h: P. falciparum growth inhibition at 96 hours; P. falciparum luciferase reporter growth, 96 h; Potency, µM (doses to about 28.7 µM), hits mostly inhibitors; hit rate 6.9% among 320,000; AID 504834
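Two parasite generations (96 h, 37 C, 5% CO2) of compound exposure in infected erythrocytes (0.05% parasitemia, 2% hematocrit). Luciferase-reporter P. falciparum; decreased luminescence indicates inhibited growth, aimed at apicoplast-acting delayed death.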
SARS PLpro yeast: SARS-CoV PLP inhibition in yeast. Potency, µM (series often up to 32.9 µM), usual class: activators. AID 485353. hit rate 0.19% among 330,000. S. cerevisiae expressing SARS-CoV PLpro, growth rescue; calls by dose curve; further: nearly all actives have a fitted effect of over 55% in size
RE007 growth inh: less growth of the S. pombe RE007 Vpr strain. S. pombe RE007 Vpr strain, BacTiter-Glo ATP luminescence, 24 h. Potency, µM (titrated, usually from 92.2 µM), most hits filed as inhibitors. hit rate 0.21% among 360,000. AID 651644; active means well fitted falling curve with a large enough effect; inconclusive means small, poorly fitted or top-dose-only effect; inactive means no such curve, though single readings can be large or run the other way; further: nearly all actives have a fitted effect of over 50% in size
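Fission yeast RE007 carrying one integrated HIV-1 vpr copy, seeded at OD 0.01 in PMG+AL medium with 23 nL pinned compound. Grown 24 h at 30 degrees; viability read by BacTiter-Glo luminescence after 5 min.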
NS1 function inh: blocks influenza NS1 protein function; hit rate 0.4% among 270,000; Potency, µM (doses to about 46.1 µM); AID 2326; calls by dose curve; further: actives are rising curves; nearly all actives have a fitted effect of over 50% in size
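OD600 was taken as the measure of yeast growth restored by compound in an NS1-expressing S. cerevisiae strain. Cells had been washed out of glucose medium and diluted 1:100 into galactose -URA medium, pH 6.0.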
Pf growth 48h: inhibits P. falciparum growth in the first generation, 48 h; AID 504832; hit rate 5.9% among 310,000; P. falciparum luciferase growth in erythrocytes, 48 h; Potency, µM (series often up to 28.7 µM), actives largely listed as inhibitors
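Cell-based growth assay: transgenic P. falciparum expressing firefly luciferase, cultured in red cells within RPMI 1640 containing 0.5% w/v Albumax, 24 mM bicarbonate and gentamycin. A drop in luciferase activity indicates inhibition.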
Hits are given with their value; – = inactive; ? = inconclusive; · = no result shown. Unless noted, the call rests on the fitted dose curve; in most records, active means well fitted inhibition curve with a large enough effect; inconclusive means small, poorly fitted or top-dose-only effect, or another doubt; inactive means no such curve, though single readings can be large or run the other way.

SMILES	Pf growth 96h	SARS PLpro yeast	RE007 growth inh	NS1 function inh	Pf growth 48h
O=C(O)c1ccc(CNC(=O)C2CCN(S(=O)(=O)c3ccc4c(c3)OCCO4)CC2)cc1	·	·	–	·	·
COc1ccc(NS(=O)(=O)c2ccc(NC(=S)NC(=O)c3ccc(Br)cc3)cc2)nn1	12µM	–	–	?	–
Nn1c(SCC(=O)Nc2ccc(OC(F)F)cc2)nnc(Cc2ccccc2)c1=O	–	–	–	·	?
O=S1(=O)C=C(Sc2nc3ccccc3s2)c2ccccc21	·	–	10µM	?	8.3µM
Cc1ccc(C(=O)CCC(=O)Nc2ccccc2F)cc1	–	–	–	–	–
CCOC(=O)c1c(C)c(C)n(Cc2ccc(OC)c(OC)c2)c1C	?	–	–	–	8.28µM
Cc1ccc(C)c(Cn2nnc3c(=O)[nH]c(C4CCN(C(=O)c5cccs5)CC4)nc32)c1	–	–	–	–	·
Oc1c(N=NC(=S)Nc2ccccc2F)c2ccccc2n1Cc1ccc(F)cc1	?	–	–	–	2.08µM
c1ccc2c(c1)OCC(c1csc3ncnc(N4CCOCC4)c13)O2 (configuration not stated)	·	–	–	–	–
COc1ccc(-c2oc3ccccc3c2C#Cc2cncn2C)cc1	0.66µM	–	–	·	0.59µM
O=C(c1ccc(Nc2cccc(C(F)(F)F)c2)nc1)N1CCCC1	16.5µM	–	–	–	?
CN(C)C(=O)CSc1ccc(S(=O)(=O)N2CCCC2)cn1	–	–	–	·	?
Cc1cc(C)c2cc(CN(Cc3cccnc3)C(=O)c3ccc(F)cc3)c(Cl)nc2c1	?	–	–	–	1.5µM
CNS(=O)(=O)c1cccc(C(=O)OCC(=O)c2cc(C)n(CC3CCCO3)c2C)c1 (configuration not stated)	–	–	–	·	–
O=C(CC(C(=O)N1CCc2ccccc21)n1ccnc1)NCc1ccccc1 (configuration not stated)	–	–	–	–	·
Cc1cccc2sc(NC(=O)Cn3c(C)csc3=O)nc12	–	–	–	·	–
CCC(C)(C)NC(=O)Cc1ccc(Cl)cc1	–	–	–	–	–
COC(=O)c1c(C)[nH]c(C(=O)COC(=O)Cn2cc(C(F)(F)F)ccc2=O)c1C	–	–	–	·	–
CCN(CC)CCCN(C(=O)c1ccco1)c1nc(-c2ccc(Cl)cc2)cs1	?	–	–	–	1.5µM
O=C(C[n+]1cc(Br)cc2ccccc21)c1ccc(Br)cc1	?	–	–	?	–
Cc1cccc(C(O)c2ncc(-c3ccc(F)cc3)[nH]2)c1C (configuration not stated)	·	·	–	·	·
Cc1nc2c(C(=O)Nc3ccc(N4CCCC(O)C4)cc3)snc2c(=O)[nH]1 (configuration not stated)	?	–	–	–	1.65µM
Cc1ccc(C(=O)C[n+]2cccc3ccccc32)cc1	4.15µM	–	–	–	13.1µM
CCOCc1cc(CN2CCCC(CNC(=O)c3ccco3)C2)ccc1OC (configuration not stated)	–	–	–	–	?
CC(=O)Oc1c(C)cc(OCC(O)CNC(C)C)c(C)c1C (configuration not stated)	–	·	·	·	–
SMILES	Pf growth 96h	SARS PLpro yeast	RE007 growth inh	NS1 function inh	Pf growth 48h
CC(Cl)C(=O)NC(=O)NC12CC3CC(CC(C3)C1)C2 (configuration not stated)	13.1µM	–	–	–	?
COc1ccc(-c2n[nH]c(C)c2-c2ccc(Cl)cc2)c(O)c1	10µM	–	?	–	8.3µM
CC(C)C(=O)N1CCN(c2ccc(NC(=O)c3ccc4c(c3)OCCO4)cc2Cl)CC1	4.7µM	–	–	–	·
O=C(Nc1ccc(S(=O)(=O)Nc2ncccn2)cc1)c1ccccc1NS(=O)(=O)c1ccc(Cl)cc1	–	–	–	–	–
O=C(O)c1ccc(S(=O)(=O)/N=C2\C=C(Nc3ccccc3F)C(=O)c3ccccc32)cc1	?	–	?	–	2.62µM
CCCc1cc(=O)oc2cc(OC(C)C(=O)NCC3CCC(C(=O)O)CC3)ccc12 (configuration not stated)	?	–	–	–	–
Cc1cc(=O)oc2cc(OCC(=O)c3ccccc3)ccc12	6.6µM	–	–	–	–
Cc1ccc(N=C2NC(=O)/C(=C/c3cccnc3)S2)c(C)c1	?	–	–	–	?
